In PubChem BioAssay AID651548 (Broad Institute, 2012) one finds inhibition data, which are given here for 64 compounds.

Where “and” joins values, the source holds several entries; their conditions need not be identical. Identical values can stand only once. Hit rate of the full screen: of about 57,000 compounds, about 200 (0.35%) were called active.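 Rule for the calls: active = mean inhibition of replicates at least 50% and every single replicate also reaching 50%; inconclusive = mean inhibition at least 50% but some replicate falls below 50%; inactive = mean inhibition under 50%.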 What follows is part of a selection rich in actives, with near analogues and random picks from the rest.

In this experiment the target is Histone-lysine N-methyltransferase EZH2 (Homo sapiens) (UniProt Q15910). The experiment in a line: EZH2/PRC2 methyltransferase inhibitors, primary screen, biochemical, DELFIA time-resolved fluorescence, single point (AID 651548).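 Note: dimethyl H3K27 on biotinylated H3 21-44 peptide detected by antibody; plate controls were median neutral control wells for no effect and median positive control wells for full effect.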 The settings on record: PRC2 H3K27 methylation, DELFIA TRF, 1 h; at 12.5 µM; active compounds read high.
Chain of Histone-lysine N-methyltransferase EZH2 (Homo sapiens) (Q15910 whole entry, looked up): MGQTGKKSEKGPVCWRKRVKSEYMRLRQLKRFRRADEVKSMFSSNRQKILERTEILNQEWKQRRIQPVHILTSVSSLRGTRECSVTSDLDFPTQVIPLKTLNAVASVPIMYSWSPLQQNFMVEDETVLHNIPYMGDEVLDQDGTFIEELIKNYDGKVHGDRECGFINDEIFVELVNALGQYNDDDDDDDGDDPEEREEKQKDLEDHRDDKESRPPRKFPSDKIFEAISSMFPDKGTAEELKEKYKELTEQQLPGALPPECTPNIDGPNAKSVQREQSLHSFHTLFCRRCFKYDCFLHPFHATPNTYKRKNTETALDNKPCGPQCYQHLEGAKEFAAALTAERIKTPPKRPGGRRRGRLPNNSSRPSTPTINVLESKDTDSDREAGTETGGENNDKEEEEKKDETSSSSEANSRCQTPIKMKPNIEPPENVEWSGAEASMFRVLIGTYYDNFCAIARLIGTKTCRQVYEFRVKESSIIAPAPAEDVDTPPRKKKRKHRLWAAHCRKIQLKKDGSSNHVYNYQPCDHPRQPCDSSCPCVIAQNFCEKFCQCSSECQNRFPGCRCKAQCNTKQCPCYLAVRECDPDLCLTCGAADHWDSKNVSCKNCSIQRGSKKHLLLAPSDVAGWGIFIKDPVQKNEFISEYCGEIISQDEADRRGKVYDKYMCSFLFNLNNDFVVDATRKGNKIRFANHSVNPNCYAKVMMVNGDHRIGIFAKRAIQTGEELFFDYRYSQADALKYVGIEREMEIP
Regarding `CO[C@H]1CN(C)C(=O)c2ccc(NS(=O)(=O)c3cn(C)cn3)cc2OC[C@@H](C)N(C)C[C@@H]1C`, the inhibition was -2.12% (inactive). For `Cc1ccccc1S(=O)(=O)NCC[C@@H]1CC[C@@H](NS(=O)(=O)c2ccccc2C)[C@@H](CO)O1`, the inhibition is 6.69% (inactive).

On to `O=C(C[C@H]1C=C[C@@H](NC(=O)c2ccc(F)cc2)[C@@H](CO)O1)NCCc1ccncc1`, for which the inhibition was -4.57% (inactive). Consider `O=C(C[C@H]1CC[C@H](NC(=O)c2ccncc2)[C@H](CO)O1)Nc1ccccc1`, for which the inhibition was 16.3% (inactive).

Consider `O=C(O)CCCc1ccccc1`, for which the inhibition was -7.51% (inactive). `CO[C@H]1CN(C)C(=O)c2ccc(NS(C)(=O)=O)cc2OC[C@@H](C)N(Cc2ccccc2)C[C@H]1C`: the inhibition was 27.6% (inactive). The figure for `COCC(=O)N(C)C[C@@H]1Oc2cc(C#CCC(C)C)ccc2S(=O)(=O)N([C@@H](C)CO)C[C@@H]1C` is 7.89% (inactive); for `COCC#Cc1ccc2c(c1)O[C@H](CN(C)C(=O)CN(C)C)[C@@H](C)CN([C@H](C)CO)S2(=O)=O` it is -3.07% (inactive); for `O=C(CCCCCC(=O)Nc1ccccc1O)N/N=C/c1ccc(I)cc1` it is 14.9% (inactive). Turning to `C[C@H](CO)N1C[C@H](C)[C@@H](CN(C)C(=O)c2ccccc2)OCCCC[C@H](C)Oc2ccc(NC(=O)c3ccccc3)cc2C1=O`, the inhibition was -18.6% (inactive). As for `COc1cccc(NC(=O)Nc2ccc3c(c2)C(=O)N(C)C[C@@H](OC)[C@H](C)CN(CC2CC2)[C@H](C)CO3)c1`, the inhibition was -8.45% (inactive). For `OC[C@H]1O[C@@H](OCc2ccccc2)[C@H](O[C@@H]2OC[C@](O)(CO)[C@H]2O)[C@@H](O)[C@@H]1O` the value was 10.5% (inactive); for `COc1cccc(NC(=O)N[C@@H]2C=C[C@H](CC(=O)NCc3ccccn3)O[C@H]2CO)c1`, -2.05% (inactive); for `CO[C@H]1CN(C)C(=O)c2ccc(NC(C)=O)cc2OC[C@@H](C)NC[C@H]1C`, -8.55% (inactive). The figure for `CC(C)(C)S(=O)N1Cc2cc(C(=O)O)nc(-c3cccc(-c4cc5ccccc5o4)c3)c2[C@@H]1CCO` (some centres undefined) is 9.63% (inactive); for `CO[C@@H]1CN(C)C(=O)c2cc(NC(=O)NC3CCCCC3)ccc2OC[C@@H](C)N(C(C)=O)C[C@H]1C` it is 0.307% (inactive). On to `CCCNC(=O)Nc1ccc2c(c1)C(=O)N(C)C[C@@H](OC)[C@H](C)CN(C(=O)C1CCCCC1)[C@H](C)CO2`, for which the inhibition is 4.24% (inactive). Turning to `O=C(C[C@@H]1C[C@@H]2c3cc(NC(=O)C4CCC4)ccc3O[C@@H]2[C@@H](CO)O1)NCCN1CCCCC1`, the inhibition is -3.85% (inactive).

With `CC(C)NC(=O)N[C@@H]1CC[C@H](CCn2cc(-c3ccccc3)nn2)O[C@H]1CO`, the inhibition is 6.84% (inactive). For `C[C@@H]1CN([C@H](C)CO)S(=O)(=O)c2ccc(-c3ccccc3)cc2O[C@@H]1CN(C)C(=O)C1CC1`, the inhibition is 7.84% (inactive). The figure for `O=C(C[C@H]1C[C@H]2c3cc(NC(=O)C4CCC4)ccc3O[C@H]2[C@@H](CO)O1)NCc1ccc(Cl)cc1` is -2.37% (inactive); for `CC(C)NC(=O)N(C)C[C@H]1Oc2ncc(-c3ccccc3F)cc2C(=O)N([C@@H](C)CO)C[C@@H]1C` it is -0.301% (inactive).

Consider `C[C@@H]1CCCCO[C@H](CN(C)C)[C@H](C)CN([C@@H](C)CO)C(=O)c2cc(NS(=O)(=O)c3ccccc3)ccc2O1`, for which the inhibition was -7.21% (inactive).

Turning to `O=C(Nc1ccccc1F)N[C@H]1C=C[C@H](CC(=O)N2CCCCC2)O[C@H]1CO`, the inhibition was 11.6% (inactive). As for `C/C=C1/[C@H](O[C@@H]2O[C@H](CO)[C@@H](O)[C@H](O)[C@H]2O)OC=C2C(=O)O[C@@H]3C[C@@H](C(C)CO)[C@H](COC(=O)C[C@H]21)[C@H]3C` (some centres undefined), the inhibition was -12.8% (inactive). Take `CO[C@H]1CN(C)C(=O)c2cc(NC(=O)Nc3ccccc3F)ccc2OC[C@@H](C)N(CCC(F)(F)F)C[C@@H]1C`: the inhibition was -15.8% (inactive). For `CCCNC(=O)C[C@H]1C[C@@H]2c3cc(NC(=O)NC4CCCC4)ccc3O[C@@H]2[C@@H](CO)O1`, the inhibition was 5.85% (inactive).

Consider `CO[C@H]1CN(C)C(=O)c2cc(NS(=O)(=O)CC(F)(F)F)ccc2OC[C@H](C)N(C(=O)c2ccc3c(c2)OCO3)C[C@H]1C`, for which the inhibition was 13% (inactive). As to `C[C@@H]1CN([C@H](C)CO)S(=O)(=O)c2ccc(C#CCC3CCCC3)cc2O[C@H]1CN(C)Cc1ccc(C(=O)O)cc1`, the inhibition was 58.1% (active). For `O=C(C[C@H]1CC[C@H](NC(=O)Nc2ccccc2F)[C@@H](CO)O1)NCc1ccccc1`, the inhibition was 4.86% (inactive). In the case of `COc1ccc(CN2C[C@@H](C)[C@H](OC)CN(C)C(=O)c3cc(NC(C)=O)ccc3OC[C@@H]2C)cc1`, the inhibition is -2.6% (inactive). For the compound `C[C@@H]1CN([C@H](C)CO)C(=O)c2cccc(NC(=O)CCCCCC(=O)Nc3ccccc3N)c2O[C@H]1CN(C)Cc1ccc(Oc2ccccc2)cc1`, the inhibition is -2.58% (inactive). Turning to `CO[C@@H](CN(C)C(=O)c1ccc2c(c1)OCO2)[C@@H](C)CN([C@H](C)CO)S(=O)(=O)c1ccccc1`, the inhibition was -0.585% (inactive). The figure for `C/C=C/c1ccc2c(c1)O[C@@H](CN(C)C(=O)NC1CCCC1)[C@@H](C)CN([C@H](C)CO)S2(=O)=O` is 10.7% (inactive); for `O=C(CN1CCOCC1)N[C@H]1CC[C@@H](CCNS(=O)(=O)c2ccccc2F)O[C@H]1CO` it is 0.878% (inactive). The figure for `C[C@@H]1CN([C@@H](C)CO)S(=O)(=O)c2ccc(C3=CCCCC3)cc2O[C@@H]1CN(C)C(=O)CN(C)C` is -15.1% (inactive); for `CO[C@H]1CN(C)C(=O)c2cc(NC(=O)C3CCCC3)ccc2OC[C@@H](C)N(C(=O)CC2CC2)C[C@@H]1C` it is 4.88% (inactive).

Take `CN1CCN(C(=O)c2cc3c(c(-c4cccc(-c5ccc(C(=O)N(C)C)cc5)c4)n2)[C@@H](CCO)N([S@](=O)C(C)(C)C)C3)CC1`: the inhibition was -12.8% (inactive). For `C[C@@H]1CN([C@@H](C)CO)C(=O)Cc2cc(NC(=O)C3CCCCC3)ccc2O[C@H]1CN(C)C(=O)Nc1ccccc1`, the inhibition was 1.25% (inactive). The figure for `C[C@H](O)C#Cc1ccc2c(c1)O[C@H](CN(C)C(=O)C1CC1)[C@@H](C)CN([C@H](C)CO)S2(=O)=O` is 7.79% (inactive); for `CO[C@@H]1CN(C)C(=O)c2ccc(NC(=O)c3ccccn3)cc2OC[C@@H](C)N(C(=O)C2CCCCC2)C[C@H]1C` it is -0.858% (inactive). With `OC[C@@]1(O)CO[C@H](OC[C@H]2O[C@@H](OC(CCCCc3ccc(O)cc3)CCc3ccc(O)cc3)[C@H](O[C@H]3OC[C@](O)(CO)[C@H]3O)[C@@H](O)[C@@H]2O)[C@@H]1O` (some centres undefined), the inhibition is 99% (active). On to `O=C(N[C@H]1CC[C@@H](CCNS(=O)(=O)c2cccc(Cl)c2)O[C@@H]1CO)c1ccncc1`, for which the inhibition is 4.59% (inactive). `CCCCc1nn(-c2ccccc2C(F)(F)F)c(=O)n1Cc1ccc(-c2ccccc2S(=O)(=O)NC(=O)c2sccc2C)cc1`: the inhibition was 62% (active). For `CN(C)Cc1cn(CC[C@H]2CC[C@H](NC(=O)Nc3ccccc3F)[C@@H](CO)O2)nn1` the value was 24.4% (inactive); for `O=C(C[C@H]1C=C[C@H](NC(=O)c2cnccn2)[C@@H](CO)O1)NCc1ccccc1F`, 4.44% (inactive); for `CCCN(C)C[C@H]1Oc2cc(C#CCC3CCCC3)ccc2S(=O)(=O)N([C@@H](C)CO)C[C@@H]1C`, 10.9% (inactive). In the case of `C[C@H](NC(=O)C[C@H]1C=C[C@@H](NC(=O)C2CCOCC2)[C@@H](CO)O1)c1ccccc1`, the inhibition is 3.06% (inactive). For `O=C(C[C@H]1C[C@@H]2c3cc(NS(=O)(=O)c4ccc(F)cc4)ccc3O[C@@H]2[C@H](CO)O1)NCc1cccc(F)c1`, the inhibition was -5.18% (inactive).

Consider `O=C(C[C@H]1C[C@H]2c3cc(NC(=O)CC4CC4)ccc3O[C@H]2[C@H](CO)O1)NCc1ccccc1`, for which the inhibition is -28.9% (inactive). Take `CO[C@@H]1CN(C)C(=O)c2cc(NC(=O)c3cnccn3)ccc2OC[C@@H](C)N(CC2CC2)C[C@H]1C`: the inhibition was -3.51% (inactive). On to `CCCN(C)C[C@H]1OCCCC[C@@H](C)Oc2ccc(NC(=O)Nc3ccc(F)cc3)cc2C(=O)N([C@@H](C)CO)C[C@H]1C`, for which the inhibition is 18.6% (inactive). For the compound `CN(C)CCCSc1ccccc1NC(=O)/C=C/c1ccccc1`, the inhibition was 7.12% (inactive) and -8.56% (inactive).

On to `O=C(C[C@@H]1CC[C@H](NC(=O)C2CC2)[C@@H](CO)O1)NCc1ccncc1`, for which the inhibition is 3.36% (inactive). As for `O=C(C[C@@H]1C[C@@H]2c3cc(NC(=O)c4ccc5c(c4)OCO5)ccc3O[C@@H]2[C@H](CO)O1)NCC1CC1`, the inhibition was 6.48% (inactive). Regarding `O=C(N[C@H]1CC[C@@H](CCNC(=O)C2CCC2)O[C@@H]1CO)c1ccncc1`, the inhibition was -3.82% (inactive).

As for `COc1ccc(C(=O)Nc2ccc3c(c2)OC[C@H](C)N(C(C)=O)C[C@@H](C)[C@@H](OC)CN(C)C3=O)cc1`, the inhibition is -11.8% (inactive). The figure for `O=C(C[C@@H]1CC[C@@H](NC(=O)c2ccc3c(c2)OCO3)[C@H](CO)O1)NCc1ccc(Cl)cc1` is 11.8% (inactive). Regarding `CCC(=O)N(C)C[C@H]1Oc2cc(C#CC3CC3)ccc2S(=O)(=O)N([C@H](C)CO)C[C@H]1C`, the inhibition is -6.49% (inactive). As to `COCC(=O)N(C)C[C@@H]1Oc2ncc(C#C[C@H](C)O)cc2C(=O)N([C@@H](C)CO)C[C@@H]1C`, the inhibition is -0.468% (inactive).

With `CO[C@@H]1CN(C)C(=O)c2cc(NC(=O)c3ccno3)ccc2OC[C@@H](C)N(S(C)(=O)=O)C[C@@H]1C`, the inhibition was 4.22% (inactive). Turning to `C[C@@H]1CN([C@H](C)CO)S(=O)(=O)c2ccc(-c3ccccc3)cc2O[C@H]1CN(C)C(=O)C1CCC1`, the inhibition is -4.42% (inactive).

For `C[C@@H](NC(=O)C[C@@H]1CC[C@H](NC(=O)Cc2ccccn2)[C@H](CO)O1)c1ccccc1`, the inhibition is 5.38% (inactive). In the case of `C[C@@H]1CCCCO[C@@H](CN(C)Cc2ccncc2)[C@H](C)CN([C@H](C)CO)C(=O)c2cc(NC(=O)CCC(F)(F)F)ccc2O1`, the inhibition was 0.938% (inactive).
